Results taken from PubChem BioAssay (EPA / NIEHS).
Active and inactive are the calls of the source. Rule for the calls: active = hit-call score of the fitted dose curve at least 0.9, where 1 is the maximum; inactive = score below 0.9.

Tests used:
[1] = molecular target: Bile acid receptor (Homo sapiens) (UniProt Q96RI1); assay: ATG_IR1_CIS: Attagene CIS-FACTORIAL HepG2 Assay for human Nuclear Receptor Subfamily 1 Group H Member 4 (NR1H4), IR1 submotif (AID 2282946); conditions: IR1 reporter transcription, actives raise or lower the signal
Summary of the method: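 Transient MRTU transfection, HepG2; 24 h dosing; RNA → RT-PCR → 6-FAM primer extension → HpaI digest → capillary electrophoresis fluorescence. Gain/loss of signal fitted relative to DMSO.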

[2] = ATG_GRE_CIS: Attagene CIS-FACTORIAL HepG2 Assay for human Glucocorticoid Response Elements (GRE) (AID 2282947); conditions: HepG2 GRE cis-reporter, Attagene multiplex mRNA; actives raise or lower the signal
Summary of the method: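 HepG2 cells transiently transfected with multiple cis-promoter reporter units measure endogenous TF activity; 24 h compound exposure. Reporter mRNA quantified by RT-PCR, FAM labelling, HpaI digestion and capillary electrophoresis; bidirectional fit vs DMSO baseline.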

[3] = ATG_ISRE_CIS: Attagene CIS-FACTORIAL HepG2 Assay for human Interferon Regulatory Factor 1 (IRF1) binding to an Interferon-Stimulated Response Element (ISRE) (AID 2282948); conditions: HepG2 ISRE cis-reporter (Attagene), mRNA transcription readout; actives raise or lower the signal
Summary of the method: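 Transfected HepG2 (multiple reporter transcription units, cis elements) dosed 24 h. RNA → oligo(dT) RT → PCR → 6-FAM primer extension → HpaI → CE. DMSO = negative control/baseline.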

[4] = ATG_M_32_CIS: Attagene CIS-FACTORIAL HepG2 Assay for M32 Transcription Factor (Internal Marker) (AID 2282949); conditions: HepG2 Attagene cis-factorial M32 reporter, mRNA; actives raise or lower the signal;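 note: background control marker of the multiplexed CIS panel rather than a real target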
Summary of the method: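 Following 24 h chemical exposure of HepG2 cells transiently expressing cis-promoter reporter constructs, reporter transcript levels were determined by RT-PCR with fluorescent labelling and capillary electrophoresis, then fitted bidirectionally against DMSO.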

[5] = ATG_M_06_CIS: Attagene CIS-FACTORIAL HepG2 Assay for M06 Transcription Factor (Internal Marker) (AID 2282950); conditions: HepG2 Attagene CIS-FACTORIAL M06 internal marker reporter; actives raise or lower the signal
Summary of the method: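 Cells (HepG2, transiently carrying cis-driven reporter units) receive chemical for 24 h before RNA isolation. Reporter cDNA is PCR-amplified, FAM-labelled by primer extension, HpaI-digested and sized on a capillary analyser.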

[6] = molecular target: Hepatocyte nuclear factor 6 (Homo sapiens) (UniProt Q9UBC0); assay: ATG_HNF6_CIS: Attagene CIS-FACTORIAL HepG2 Assay for human Hepatocyte Nuclear Factor 6 (HNF6) (AID 2282952); conditions: HepG2 Attagene cis-factorial HNF6 reporter transcription; actives raise or lower the signal
Summary of the method: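 HepG2 cells transiently transfected with cis-element-driven multiplexed reporter units measuring endogenous transcription factor activity. After 24 h exposure, reporter mRNA quantified by RT-PCR, FAM-labelled fragments and capillary electrophoresis; bidirectional fitting versus DMSO.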

[7] = molecular target: Heat shock factor protein 1 (Homo sapiens) (UniProt Q00613); assay: ATG_HSE_CIS: Attagene CIS-FACTORIAL HepG2 Assay for human Heat Shock Transcription Factor 1 (HSE) (AID 2282953); conditions: HepG2 HSE cis-reporter, Attagene RNA transcription; actives raise or lower the signal
Summary of the method: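 Liver-derived HepG2 cells carry transiently introduced multiple reporter units governed by cis promoters. Reporter RNA measured 24 h post-dose through reverse transcription, PCR amplification, fluorescent labelling and capillary electrophoresis, normalised to DMSO.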

[8] = ATG_MRE_CIS: Attagene CIS-FACTORIAL HepG2 Assay for human Metal Responsive Element (MRE) (AID 2282954); conditions: HepG2 MRE cis-reporter transcription, Attagene multiplex; actives raise or lower the signal
Summary of the method: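 HepG2 cells transiently transfected with multiple cis-element reporter units measure endogenous MTF1-driven transcription. After 24 h compound exposure, reporter mRNA is quantified by RT-PCR with 6-FAM labelling, HpaI digestion and capillary electrophoresis; bidirectional fits versus DMSO.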

[9] = molecular target: Paired box protein Pax-6 (Homo sapiens) (UniProt P26367); assay: ATG_Pax6_CIS: Attagene CIS-FACTORIAL HepG2 Assay for human Paired Box 6 (PAX6) (AID 2282956); conditions: HepG2 CIS-FACTORIAL PAX6 reporter transcription, RNA readout; actives raise or lower the signal
Summary of the method: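 Transient MRTU transfection of HepG2 → compound exposure 24 h → TriZol RNA, oligo(dT) RT → PCR, 6-FAM primer extension, HpaI cut → capillary electrophoresis; activity fitted both directions against DMSO.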

[10] = ATG_PXRE_CIS: Attagene CIS-FACTORIAL HepG2 Assay for human Pregnane X Receptor Element (PXRE) (AID 2282957); conditions: HepG2 Attagene CIS-FACTORIAL PXRE reporter, mRNA; actives raise or lower the signal
Summary of the method: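 HepG2 cells transiently transfected with cis-element-driven multiplexed reporter units; after 24 h chemical exposure, reporter mRNA measured by RT-PCR, 6-FAM labelling, HpaI digestion and capillary electrophoresis. Bidirectional fitting relative to DMSO.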

[11] = ATG_PPRE_CIS: Attagene CIS-FACTORIAL HepG2 Assay for human Peroxisome Proliferator-activated Response Element (PPRE) (AID 2282958); conditions: HepG2 PPRE cis-element reporter, Attagene transcription factor profiling; actives raise or lower the signal
Summary of the method: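 Measured endpoint: PPRE-controlled reporter mRNA, detected by RT-PCR and capillary electrophoresis fluorescence, from transiently transfected HepG2 cells 24 h after dosing. Curves fitted in both directions using DMSO baseline.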

[12] = ATG_RORE_CIS: Attagene CIS-FACTORIAL HepG2 Assay for human RAR-related Orphan Receptor Element (RORE) (AID 2282959); conditions: HepG2 Attagene cis-factorial RORE reporter, mRNA; actives raise or lower the signal
Summary of the method: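 Transiently transfected HepG2 reporter cells were treated 24 h. Reporter transcripts were detected by RT-PCR and capillary electrophoresis, with bidirectional fitting against DMSO.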

[13] = ATG_Sox_CIS: Attagene CIS-FACTORIAL HepG2 Assay for human SRY-box transcription factor (SOX) (AID 2282960); conditions: HepG2 Attagene cis-factorial SOX reporter, mRNA; actives raise or lower the signal
Summary of the method: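 Gain- or loss-of-signal endpoint, fitted bidirectionally with DMSO as negative control. Based on reporter mRNA from transfected HepG2 cells harvested 24 h post-treatment and quantified via RT-PCR and capillary electrophoresis.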

[14] = molecular target: Transcription factor Sp1 (Homo sapiens) (UniProt P08047); assay: ATG_Sp1_CIS: Attagene CIS-FACTORIAL HepG2 Assay for human Specificity Protein 1 (Sp1) (AID 2282961); conditions: HepG2 Sp1 cis-reporter transcription, actives raise or lower the signal
Summary of the method: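 Endpoint reflects endogenous Sp1 transcriptional activity, not an exogenous fusion protein: HepG2 cells with transfected cis-regulated reporters, 24 h dosing, RT-PCR/capillary electrophoresis mRNA read-out, DMSO-normalised bidirectional fit.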

[15] = ATG_SREBP_CIS: Attagene CIS-FACTORIAL HepG2 Assay for human Sterol Regulatory Element Binding (SREBP) (AID 2282962); conditions: HepG2 Attagene cis-factorial SREBP reporter, mRNA; actives raise or lower the signal
Summary of the method: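 Transfected HepG2 (cis-regulated reporter library, endogenous TFs) → compound 24 h → total RNA → oligo(dT) RT → reporter-specific PCR → FAM primer extension, HpaI cut → CE fluorescence. Fit bidirectional vs DMSO.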

[16] = molecular target: Signal transducer and activator of transcription 3 (Homo sapiens) (UniProt P40763); assay: ATG_STAT3_CIS: Attagene CIS-FACTORIAL HepG2 Assay for human Signal Transducer and Activator of Transcription 3 (STAT3) (AID 2282963); conditions: HepG2, Attagene cis-factorial STAT3 reporter transcription; actives raise or lower the signal
Summary of the method: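 HepG2 cells transiently transfected with cis-element-driven multiple reporter transcription units; after 24 h chemical exposure, reporter mRNA measured by RT-PCR, 6-FAM primer-extension labelling, HpaI digestion and capillary electrophoresis. Bidirectional fitting versus DMSO baseline.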

[17] = ATG_TA_CIS: Attagene CIS-FACTORIAL HepG2 Assay for human TA Basal Promoter (AID 2282964); conditions: HepG2 Attagene CIS-factorial TA basal promoter reporter; actives raise or lower the signal
Summary of the method: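 Background internal-marker endpoint from a 52-component HepG2 cis-reporter panel. Cells treated 24 h; reporter transcripts quantified via RT-PCR and CE fluorescence against DMSO baseline.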

[18] = ATG_TCF_b_cat_CIS: Attagene CIS-FACTORIAL HepG2 Assay for human T-Cell-Factor with beta-catenin (TCF/b-cat) (AID 2282965); conditions: HepG2 TCF/beta-catenin cis-reporter transcription, actives raise or lower the signal
Summary of the method: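 HepG2 cells transiently transfected with multiple cis-promoter-regulated reporter transcription units, so endogenous transcription factor activity is measured. Reporter mRNA read 24 hours after dosing by RT-PCR, fluorescent labelling and capillary electrophoresis; bidirectional fitting against DMSO.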

[19] = molecular target: Hypoxia-inducible factor 1-alpha (Homo sapiens) (UniProt Q16665); assay: ATG_HIF1a_CIS: Attagene CIS-FACTORIAL HepG2 Assay for human Hypoxia Inducible Factor 1 (HIF1A) (AID 2282951); conditions: HepG2 Attagene cis-factorial HIF1a reporter transcription; actives raise or lower the signal
Summary of the method: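 Dosed 24 h, transfected HepG2 cells yielded total RNA whose reporter transcripts were RT-PCR-amplified and sized by capillary electrophoresis using fluorescent labelling; DMSO defined baseline, with gain and loss of signal both fitted.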

[20] = ATG_PBREM_CIS: Attagene CIS-FACTORIAL HepG2 Assay for human Phenobarbital-responsive Enhancer Module (PBREM) (AID 2282955); conditions: HepG2 PBREM cis-reporter, Attagene multiplexed transcription; actives raise or lower the signal
Summary of the method: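 Transfected liver-derived HepG2 cells exposed 24 h; PBREM reporter transcript quantified via RT-PCR and capillary electrophoresis, with activity in either direction referenced to DMSO.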

Measured: AC50

Heat shock factor protein 1 (Homo sapiens), sequence (Q00613 whole entry, looked up): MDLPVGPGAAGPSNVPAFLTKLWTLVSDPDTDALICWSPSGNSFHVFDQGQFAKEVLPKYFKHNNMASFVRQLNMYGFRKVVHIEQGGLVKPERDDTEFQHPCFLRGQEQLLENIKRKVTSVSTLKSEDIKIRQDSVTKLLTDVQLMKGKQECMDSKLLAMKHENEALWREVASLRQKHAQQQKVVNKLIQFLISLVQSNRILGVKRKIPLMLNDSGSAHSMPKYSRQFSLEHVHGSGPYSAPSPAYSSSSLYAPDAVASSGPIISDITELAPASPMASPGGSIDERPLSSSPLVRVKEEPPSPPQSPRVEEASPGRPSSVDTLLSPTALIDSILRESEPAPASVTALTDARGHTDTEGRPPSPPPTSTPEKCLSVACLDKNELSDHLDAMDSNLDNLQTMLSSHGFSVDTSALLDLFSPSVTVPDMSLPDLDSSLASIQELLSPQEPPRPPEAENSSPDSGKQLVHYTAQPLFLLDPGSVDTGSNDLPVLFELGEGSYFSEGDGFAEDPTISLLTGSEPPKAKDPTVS
Signal transducer and activator of transcription 3 (Homo sapiens), sequence (P40763 whole entry, looked up): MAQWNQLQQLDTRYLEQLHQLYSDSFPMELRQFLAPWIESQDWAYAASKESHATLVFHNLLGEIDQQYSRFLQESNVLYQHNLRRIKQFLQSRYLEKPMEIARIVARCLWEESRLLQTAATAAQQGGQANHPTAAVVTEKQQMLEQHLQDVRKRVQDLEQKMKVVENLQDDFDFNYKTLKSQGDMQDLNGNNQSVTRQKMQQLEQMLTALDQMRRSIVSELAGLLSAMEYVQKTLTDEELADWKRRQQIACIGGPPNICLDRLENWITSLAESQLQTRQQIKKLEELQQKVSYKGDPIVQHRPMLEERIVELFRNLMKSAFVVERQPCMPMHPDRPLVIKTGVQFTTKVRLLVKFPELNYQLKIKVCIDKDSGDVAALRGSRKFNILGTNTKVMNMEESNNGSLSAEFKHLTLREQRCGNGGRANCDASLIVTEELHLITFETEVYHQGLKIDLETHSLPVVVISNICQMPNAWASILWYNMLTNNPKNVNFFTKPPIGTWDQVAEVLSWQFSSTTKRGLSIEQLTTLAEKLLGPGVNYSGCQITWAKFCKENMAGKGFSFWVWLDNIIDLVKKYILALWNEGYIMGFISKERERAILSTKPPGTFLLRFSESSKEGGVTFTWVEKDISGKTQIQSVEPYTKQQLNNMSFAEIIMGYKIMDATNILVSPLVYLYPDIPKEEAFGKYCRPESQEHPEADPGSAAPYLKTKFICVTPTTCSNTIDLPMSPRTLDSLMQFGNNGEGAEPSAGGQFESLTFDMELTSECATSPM
Bile acid receptor (Homo sapiens), sequence (Q96RI1 whole entry, looked up): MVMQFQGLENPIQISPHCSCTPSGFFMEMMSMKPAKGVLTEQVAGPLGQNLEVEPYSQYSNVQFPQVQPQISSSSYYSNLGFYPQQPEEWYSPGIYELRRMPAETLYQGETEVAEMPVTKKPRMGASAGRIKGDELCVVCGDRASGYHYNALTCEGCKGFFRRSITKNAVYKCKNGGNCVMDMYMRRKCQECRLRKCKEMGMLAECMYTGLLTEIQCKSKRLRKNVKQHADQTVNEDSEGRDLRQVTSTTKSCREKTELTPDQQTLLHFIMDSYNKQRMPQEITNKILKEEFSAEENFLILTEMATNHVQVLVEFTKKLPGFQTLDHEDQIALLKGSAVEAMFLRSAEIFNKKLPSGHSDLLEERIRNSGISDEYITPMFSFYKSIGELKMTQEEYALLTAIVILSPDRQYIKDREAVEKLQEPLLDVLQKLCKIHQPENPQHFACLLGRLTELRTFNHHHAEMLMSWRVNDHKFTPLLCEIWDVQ
Hepatocyte nuclear factor 6 (Homo sapiens), sequence (Q9UBC0 whole entry, looked up, the tested form may be a part): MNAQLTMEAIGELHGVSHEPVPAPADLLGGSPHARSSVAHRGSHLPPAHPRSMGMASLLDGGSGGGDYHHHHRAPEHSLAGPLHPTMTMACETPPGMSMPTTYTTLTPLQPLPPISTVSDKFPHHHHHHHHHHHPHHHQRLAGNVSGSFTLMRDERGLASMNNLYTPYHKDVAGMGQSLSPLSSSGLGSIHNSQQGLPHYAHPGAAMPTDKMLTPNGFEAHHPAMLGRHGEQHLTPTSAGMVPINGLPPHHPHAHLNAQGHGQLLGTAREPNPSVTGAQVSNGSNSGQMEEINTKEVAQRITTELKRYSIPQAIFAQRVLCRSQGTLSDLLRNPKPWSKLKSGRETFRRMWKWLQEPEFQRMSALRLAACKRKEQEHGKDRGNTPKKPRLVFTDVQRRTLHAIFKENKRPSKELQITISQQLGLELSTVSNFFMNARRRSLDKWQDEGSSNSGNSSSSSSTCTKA
Hypoxia-inducible factor 1-alpha (Homo sapiens), sequence (Q16665 whole entry, looked up): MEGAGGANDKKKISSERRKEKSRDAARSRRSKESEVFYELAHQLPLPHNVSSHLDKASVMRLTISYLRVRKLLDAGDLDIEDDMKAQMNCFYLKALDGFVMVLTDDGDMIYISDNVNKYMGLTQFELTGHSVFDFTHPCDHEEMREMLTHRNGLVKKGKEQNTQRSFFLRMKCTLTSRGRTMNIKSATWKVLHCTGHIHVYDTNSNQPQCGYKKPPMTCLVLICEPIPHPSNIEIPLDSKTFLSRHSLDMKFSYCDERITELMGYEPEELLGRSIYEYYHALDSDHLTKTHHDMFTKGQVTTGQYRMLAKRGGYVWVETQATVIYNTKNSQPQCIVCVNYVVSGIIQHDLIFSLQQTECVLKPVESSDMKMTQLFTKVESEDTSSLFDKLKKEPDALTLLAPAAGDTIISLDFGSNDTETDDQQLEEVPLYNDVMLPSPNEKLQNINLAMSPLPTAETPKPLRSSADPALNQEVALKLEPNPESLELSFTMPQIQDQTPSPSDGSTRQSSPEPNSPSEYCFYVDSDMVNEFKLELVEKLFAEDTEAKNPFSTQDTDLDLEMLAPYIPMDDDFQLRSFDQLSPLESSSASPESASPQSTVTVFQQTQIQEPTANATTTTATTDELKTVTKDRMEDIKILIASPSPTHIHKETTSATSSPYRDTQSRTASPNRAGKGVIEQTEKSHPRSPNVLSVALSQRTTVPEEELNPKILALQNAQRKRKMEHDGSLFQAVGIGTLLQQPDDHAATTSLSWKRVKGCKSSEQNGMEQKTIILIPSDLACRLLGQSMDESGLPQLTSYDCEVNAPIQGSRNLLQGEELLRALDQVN
Transcription factor Sp1 (Homo sapiens), sequence (P08047 whole entry, looked up, the tested form may be a part): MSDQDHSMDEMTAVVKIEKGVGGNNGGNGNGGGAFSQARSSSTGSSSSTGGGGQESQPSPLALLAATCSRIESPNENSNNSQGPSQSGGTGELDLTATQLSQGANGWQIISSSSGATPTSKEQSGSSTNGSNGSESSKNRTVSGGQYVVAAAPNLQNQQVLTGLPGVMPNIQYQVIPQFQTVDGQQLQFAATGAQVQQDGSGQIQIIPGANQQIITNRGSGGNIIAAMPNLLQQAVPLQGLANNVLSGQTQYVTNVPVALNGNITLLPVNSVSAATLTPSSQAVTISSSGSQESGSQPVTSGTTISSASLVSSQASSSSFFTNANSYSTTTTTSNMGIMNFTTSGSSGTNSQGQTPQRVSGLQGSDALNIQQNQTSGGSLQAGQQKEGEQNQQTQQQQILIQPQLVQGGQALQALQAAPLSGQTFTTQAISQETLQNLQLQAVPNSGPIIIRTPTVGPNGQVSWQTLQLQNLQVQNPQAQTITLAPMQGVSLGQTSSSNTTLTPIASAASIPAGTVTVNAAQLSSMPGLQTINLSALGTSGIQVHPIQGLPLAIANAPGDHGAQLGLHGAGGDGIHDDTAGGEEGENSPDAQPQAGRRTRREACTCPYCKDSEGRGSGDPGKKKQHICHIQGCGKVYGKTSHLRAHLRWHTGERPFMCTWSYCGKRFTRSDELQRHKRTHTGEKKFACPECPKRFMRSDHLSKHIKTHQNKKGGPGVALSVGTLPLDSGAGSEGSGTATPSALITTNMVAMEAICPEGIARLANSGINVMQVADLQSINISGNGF
Paired box protein Pax-6 (Homo sapiens), sequence (P26367 whole entry, looked up): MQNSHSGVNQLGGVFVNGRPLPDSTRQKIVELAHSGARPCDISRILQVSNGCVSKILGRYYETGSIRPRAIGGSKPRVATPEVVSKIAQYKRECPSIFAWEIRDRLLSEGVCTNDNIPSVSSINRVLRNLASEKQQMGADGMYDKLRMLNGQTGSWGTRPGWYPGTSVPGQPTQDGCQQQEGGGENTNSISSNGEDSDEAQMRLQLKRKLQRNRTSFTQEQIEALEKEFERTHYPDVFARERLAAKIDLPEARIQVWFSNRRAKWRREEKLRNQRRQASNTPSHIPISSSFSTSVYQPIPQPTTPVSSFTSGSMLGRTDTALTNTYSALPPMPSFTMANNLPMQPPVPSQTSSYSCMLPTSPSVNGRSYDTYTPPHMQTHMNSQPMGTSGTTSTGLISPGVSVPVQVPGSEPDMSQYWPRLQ

CC(=O)[C@H]1[C@H](C#N)C[C@H]2[C@@H]3CC=C4C[C@@H](O)CC[C@]4(C)[C@H]3CC[C@@]21C
not listed: [19] | [20]
inactive: all other assays above

CC(C)(C)c1ccc(-c2ccc(C(C)(C)C)cc2)cc1
not listed: [6] | [7]
inactive: all other assays above

C=CCOc1c(Br)cc(Br)cc1Br
active: [10] 12.7 µM
not listed: [4] | [11]
inactive: all other assays above

Clc1nc2ccccc2s1
not listed: [7] | [13] | [17] | [20]
inactive: all other assays above

C1CN(SSN2CCOCC2)CCO1
active: [7] 44.4 µM
not listed: [6] | [12] | [20]
inactive: all other assays above

CCCCCCCC/C=C\CCCCCCCC(=O)O
active: [1] 32 µM
not listed: [7] | [8] | [17] | [19] | [20]
inactive: all other assays above

Oc1ccc(Cl)cc1Cc1cc(Cl)ccc1O
active: [1] 11.1 µM | [8] 11.1 µM | [9] 11.1 µM | [11] 4.48 µM | [15] 7.54 µM | [18] 18.8 µM
not listed: [7] | [12] | [19]
inactive: all other assays above

CCCCCCC(O)CO (configuration not stated)
not listed: [7] | [8]
inactive: all other assays above
